Laboratory results from PubChem BioAssay (NCATS).
Inconclusive results are not listed. Activity calls are given as the source filed them. Calls come from the whole dose curve; as a rule, active = well fitted cell-killing curve with a large enough effect; inconclusive = small, poorly fitted or top-dose-only effect; inactive = flat fitted curve, though single readings scatter.

Assay: Quantitative highthroughput screen to assess conditional lethalithy of P12 Ichikawa cells grown in RPMI1640 with untreated serum (RPMI+s) (AID 1963881); note: nearly all actives have a fitted effect of over 35% in size
Settings: ATP luminescence, 48 h; Potency: viability; series mostly up to 45.8 µM; viability: at the top concentration
From the text: Assay Provider: Jason Cantor Ph.D.
Department of Biochemistry
University of Wisconsin-Madison, Madison, WI, USA
Chemical screening studies have identified drug sensitivities across hundreds of cancer cell lines but most putative therapeutics fail to translate. Discovery and development of drug candidates in models that more accurately reflect nutrient levels in human blood is a major challenge. Here we performed high-throughput screens in conventional versus Human Plasma-Like Medium (HPLM) to identify compounds that were "missed" when screening using the artificial culture condition. Sets of conditional anticancer compounds spanned phases of clinical development and included non-oncology drugs were assessed. […] We also traced conditional phenotypes for several chemotherapeutics to availability of HPLM-specific metabolites and confirmed others for compounds whose reported targets are encoded by nonessential genes. Our findings establish generalizable strategies for exploiting conditional lethality in HPLM to reveal therapeutic candidates and mechanisms of action in cancer cells.
Described herein are the results of each viability screens against three cell lines: NOMO1 (an acute myeloid leukemia cell line); P12-Ichikawa (a T-cell acute lymphoblastic leukemia); and SEM (a B-cell ALL). Each assay was screened using 3 different cell culture media: homemade human plasma-Like medium with 10% dialyzed fetal bovine serum (HPLM+ds); RPMI1640 with 10% untreated FBS and 5mM glucose (RPMI+s); and RPMI1640 with 10% dialyzed fetal bovine serum and 5 mM glucose (RPMI+ds).
PROTOCOL TABLE (as described by Inglese J, Shamu CE and Guy RK. 2007)
SEQUENCE No. (e.g., 1, 2, 3, etc.); […] (e.g., Cells, Incubation, Reagent, etc.); VALUE and DESCRIPTION.
1; Cells; 5 uL; white, solid bottom 1536-well Greiner assay plate.
2; Compounds; 23 nL; Kalypsis pin tool (Wako USA) equipped with a 1536-well pin head to transfer to the assay plates.
3; Incubation; 48 hours; 37C incubation.
4; Reagent; 3 uL; CellTiter Glo (Promega).
5; Incubation; 5 min, room temperature
6; Detection; Luminescence, Viewlux PerkinElmer.
NOTES (numbers refer to Sequence numbers above)
1. Briefly, 5 ul of cell reagent was dispensed using a Multidrop Combi Dispenser. The NOMO1 and SEM cells were plated at 500 cells/well and the P12-Ichikawa line at 1000 cells/well.
2. After seeding the cells, 23 nL of MIPE 4.1 library compounds (in DMSO) were added to each plate using a Kalypsys 1536 Pintool dispenser. Bortezomib at final concentration of […] and DMSO were added to each plate as positive and negative controls respectively. For each screen, MIPE 4.1 compounds were added over an eleven-point concentration range […] in 3-fold dilutions.
3. Each plate was covered with a stainless steel gasketed lid to prevent evaporation and incubated for 48 hour at 37C, 95% relative humidity, and 5% CO2.
4-5. Three microliter CellTilter-GloTM luminescent substrate mix (Promega) reagent was added to the assay plate and incubated at room temperature for 5 min.
6. The luminescence signal was measured using a ViewLux (PerkinElmer) multiplate reader with a 2 second exposure time per plate. Data for each compound were normalized as percent viability such that measurements for DMSO and the empty well controls in each plate were defined as 100% and 0%, respectively.
Potency is the fitted concentration of half-maximal effect.

SMILES	viability	Potency
NC1CC1c1ccccc1 (stereo not given)	101% (inactive)	–
CC(=O)OCC1=C(C(=O)O)N2C(=O)[C@@H](N)[C@@H]2SC1	–	1.48 µM (active)
CN(C)CCc1ccc(O)cc1	112% (inactive)	–
CN(C)CCN(C)CCc1ccc(Cl)c(Cl)c1	101% (inactive)	–
COCC1(CO)C(=O)C2CCN1CC2 (stereo not given)	–	16.6 µM (active)
C=C(C)[C@H]1Cc2c(ccc3c2O[C@@H]2COc4cc(OC)c(OC)cc4[C@@H]2C3=O)O1	–	2.09 µM (active)
COc1ccc2c(c[n+](C)c3c4cc5c(cc4ccc23)OCO5)c1OC	–	11.8 µM (active)
C[C@@H]1[C@@H](C(=O)C[C@H]2O[C@@H]3O[C@]4(C)CC[C@@H]5[C@H](C)CC[C@@H]([C@H]2C)[C@@]35OO4)O[C@@H]2O[C@]3(C)CC[C@H]4[C@H](C)CC[C@@H]1[C@@]24OO3	–	23.5 µM (active)
CCCC(C)(COC(N)=O)COC(=O)NC(C)C (stereo not given)	99.5% (inactive)	–
CC(O)=C(C#N)C(=O)Nc1cc(Br)ccc1Br	95.3% (inactive)	–
COc1ccc(CC2NCCc3cc(OC)c(OC)cc32)cc1OC (stereo not given)	94.9% (inactive)	–
Oc1ccc2c3c1O[C@H]1c4[nH]c5c(c4C[C@@]4(O)[C@@H](C2)N(CC2CC2)CC[C@]314)C[C@@]1(O)[C@H]2Cc3ccc(O)c4c3[C@@]1(CCN2CC1CC1)[C@H]5O4	106% (inactive)	–
CCc1c(C(=O)C(N)=O)c2c(OCC(=O)O)cccc2n1Cc1ccccc1	102% (inactive)	–
CCOC(=O)Nc1ccc(NCc2ccc(F)cc2)cc1N	98.3% (inactive)	–
CN(C)[C@@H]1C(=O)C(C(N)=O)=C(O)[C@@]2(O)C(=O)C3=C(O)c4c(O)cccc4[C@@](C)(O)[C@H]3C[C@@H]12	100% (inactive)	–
C[C@]12CCC(=O)C(O)=C1CC[C@@H]1[C@H]3CCC(=O)[C@@]3(C)CC[C@@H]12	99.2% (inactive)	–
O=C(N[C@H]1CN2CCC1CC2)c1ccc(Cl)cc1	87.4% (inactive)	–
COc1cc(OC)c(OC)cc1C=O	111% (inactive)	–
O=c1[nH]c2ccc(Cl)cc2c(N[C@@H]2CN3CCC2CC3)c1-c1nc2ccccc2[nH]1	–	0.166 µM (active)
CC1=C(O)C(=O)C=C2C1=CC=C1[C@@]2(C)CC[C@@]2(C)[C@@H]3C[C@](C)(C(=O)O)CC[C@]3(C)CC[C@]12C	–	2.96 µM (active)

SMILES	viability	Potency
c1cc2c(cc1[C@H]1OC[C@H]3[C@H]1CO[C@H]3c1ccc3c(c1)OCO3)OCO2	103% (inactive)	–
CC(C)c1cccc(C(C)C)c1O	108% (inactive)	–
CN1CCN(C(=O)O[C@H]2c3nccnc3C(=O)N2c2ccc(Cl)cn2)CC1	94.2% (inactive)	–
CC[C@@H](C(N)=O)N1CCCC1=O	98% (inactive)	–
CC(C)N(CCNC(=O)CN1CCCC1=O)C(C)C	100% (inactive)	–
CC(C)(O)C=CC(=O)[C@](C)(O)[C@H]1[C@H](O)C[C@]2(C)[C@@H]3CC=C4[C@@H](C=C(O)C(=O)C4(C)C)[C@]3(C)C(=O)C[C@@]12C	–	0.148 µM (active)
CCOC(=O)c1cncn1[C@H](C)c1ccccc1	107% (inactive)	–
CC(C)N[C@@H]1CCn2c(=O)[nH]c3cccc(c32)[C@@H]1O	99.6% (inactive)	–
CNC(=O)c1ccc(N2C(=S)N(c3ccc(C#N)c(C(F)(F)F)c3)C(=O)C23CCC3)cc1F	108% (inactive)	–
CN1C(=O)CCS(=O)(=O)C1c1ccc(Cl)cc1 (stereo not given)	97.7% (inactive)	–
CC[C@@]1(O)C(=O)OCc2c1cc1n(c2=O)Cc2cc3ccccc3nc2-1	–	0.0235 µM (active)
Cc1cccc(C)c1NC(=O)CN1CCCC1=O	95.3% (inactive)	–
C[C@@]12OC(=O)[C@]1([C@@H](O)[C@@H]1C=CCCC1)NC(=O)[C@H]2CCCl	–	0.235 µM (active)
CC(C)(C)c1cc(C=C(C#N)C#N)cc(Br)c1O	87% (inactive)	–
Cc1ncc(OC[C@@]2(c3cccc(F)c3)C[C@H]2C(=O)Nc2ccc(F)cn2)c(C)n1	89.1% (inactive)	–
Cc1[nH]nc2ccc(-c3cncc(OC[C@@H](N)Cc4c[nH]c5ccccc45)c3)cc12	–	1.48 µM (active)
C[C@]12CC[C@H](O)CC1=CC[C@H]1[C@H]3CCC(=O)[C@@]3(C)CC[C@@H]12	92.5% (inactive)	–
COc1ccc2c(c1)[C@]13CCCCC1C(C2)N(C)CC3 (stereo not given in full)	89.5% (inactive)	–
C#CC1(O)CCC2C3CCC4=CC(=O)CCC4(C)C3CCC21C (stereo not given)	107% (inactive)	–
COc1ccc2c(c1OC)CN1CCc3cc4c(cc3C1C2)OCO4 (stereo not given)	–	1.87 µM (active)
